Test results: PubChem BioAssay (Tox21)
Inconclusive results are not listed. Where a call stands in place of a potency, no number is given. Active and inactive are the calls of the source. Calls follow the shape of the dose curve; as a rule, active = well fitted cell-killing curve with a large enough effect in the repeat runs; inconclusive = weak or mixed curves; inactive = flat fitted curve, though single readings scatter.

Experiment: qHTS RealTime-Glo MT Cell Viability Assay in HepG2 cells - 32 hour (AID 1224877); also: nearly all actives have a fitted effect of over 55% in size
Details: RealTime-Glo luminescence; series mostly up to 76.8 µM
Description: U.S. Tox21 Program National Center for Advancing Translational Sciences [NCATS] NIH Chemical Genomics Center [NCGC] U.S. Environmental Protection Agency [EPA] National Institutes of Environmental Health Sciences [NIEHS] National Toxicology Program [NTP] U.S. Food and Drug Administration [FDA] Tox21 Assay Overview: Measure of cell viability is critical in the cell-base assay. Analysis of cell viability is necessary for the characterization of cell responses to cytotoxic drugs and environmental stress. A RealTime-Glo MT Cell Viability Assay to monitor cell viability in real time of continues cell culture during 40 hours of compound treatment was used to screen Tox21 10K library compounds in HepG2 cells. The RealTime-Glo MT Cell Viability Assay is a nonlytic, homogeneous, bioluminescent method to measure cell viability in real time using a simple, plate-based method. The assay involves adding NanoLuc luciferase and a cell-permeant prosubstrate to cells in culture. Viable cells reduce the proprietary prosubstrate to generate a substrate for NanoLuc luciferase. This substrate diffuses from cells into the surrounding culture medium, where it is rapidly used by the NanoLuc Enzyme to produce a luminescent signal. The signal correlates with the number of viable cells, making the assay well suited for cytotoxicity studies.
Tox21 Assay Protocol Summary: The mixture of HepG2 cell suspension and reagents were dispensed at 600cells/6 ul/well in 1536-well tissue culture treated black solid bottom plates using a Multidrop dispenser. After the assay plates were incubated at a 37 C/5% CO2 incubator for 5 hours, 23 nL of compounds dissolved in DMSO, positive and negative controls was transferred to the assay plate by a pintool work station. The plates were incubated at 37 C for 40 hours. The luminescence intensity were measured at 0h, 8h, 16h, 24h, 32h and 40h time points using ViewLux plate reader during compound treatment.
In the case of CN(C)CCOC(c1ccc(Cl)cc1)c1ccccn1 (stereo not given), the Potency is reported as “inactive”. With Cc1ccc(N)cc1[N+](=O)[O-] the Potency was “inactive”. With Cn1cnc2c(=O)[nH]c(N)nc21 the Potency was “inactive”. With Cc1cc(C)cc(OCC2CNC(=O)O2)c1 (stereo not given) the Potency was “inactive”. With CC1CCN(CCCC(=O)c2ccc(F)cc2)CC1 the Potency was “inactive”. In the case of O=C1OC(=O)c2cc([N+](=O)[O-])ccc21, the Potency is reported as “inactive”. With c1ccc(SCCSc2ccccc2)cc1 the Potency was “inactive”. In the case of C#CC(O)CCCCC (stereo not given), the Potency is reported as “inactive”. With CCCc1ccccc1O the Potency was “inactive”. With CC(C)CCCC(C)CCCC(C)CCCCC(C)CCCC(C)CCCC(C)C (stereo not given) the Potency was “inactive”. For CCC(=O)c1cccc(Cl)c1, the Potency was “inactive”. For C[C@H]1O[C@@H](n2cc(F)c(=O)[nH]c2=O)[C@H](O)[C@@H]1O, the Potency was “inactive”. With CC(CCO)CCCC(C)(C)O (stereo not given) the Potency was “inactive”. In the case of CCn1cc(C(=O)O)c(=O)c2cc(F)c(N3CCN(C)CC3)cc21, the activity change, negative = cytotoxic is reported as 1.05% [at 15.8 µM] (inactive). In the case of O=C(O)c1cccc(C(=O)O)n1, the Potency is reported as “inactive”. With N#CCN(CC#N)CCN(CC#N)CC#N the Potency was “inactive”. In the case of C=C(C)C(=O)NCCCN(C)C, the Potency is reported as “inactive”. In the case of CCCCCCCCCCCCCCCCCCOCC(O)CO (stereo not given), the Potency is reported as “inactive”. In the case of CC(C)(O)C(=O)c1ccc(OCCO)cc1, the Potency is reported as “inactive”. With CCCCc1ccc(N)cc1 the Potency was “inactive”. For C(=C(c1ccccc1)c1ccccc1)c1ccccc1, the Potency was “inactive”. For CCCCCCCCN(C)CCCCCCCC, the Potency was “inactive”. With CC(C=O)Cc1ccc(C(C)C)cc1 (stereo not given) the Potency was “inactive”. In the case of CCCCCCCCC=O, the Potency is reported as “inactive”. With NC(=O)c1ncn([C@@H]2O[C@H](CO)[C@@H](O)[C@H]2O)c1N the Potency was “inactive”. With CCc1cc(S(=O)(=O)O)c2cc(C(C)C)cccc1-2 the Potency was “inactive”. With CC(C)CCCC(C)NCCC(C)C (stereo not given) the Potency was “inactive”. With COC[C@H](c1ccc(C(F)(F)F)cc1)N1CCN(C2(C)CCN(C(=O)c3c(C)ncnc3C)CC2)C[C@H]1C the Potency was “inactive”. In the case of O=C(CCOCCOCCOCCOCCC(=O)Nc1c(I)cc(I)c(C(=O)O)c1I)Nc1c(I)cc(I)c(C(=O)O)c1I, the Potency is reported as “inactive”. For CC1(C)SC(C)(C)SC(C)(C)S1, the Potency was “inactive”. In the case of Cn1ccc2cc3c(cc21)CCN3C(=O)Nc1cccnc1, the activity change, negative = cytotoxic is reported as -1.69% [at 15.8 µM] (inactive). With CN(C)CCn1nnnc1SCC1=C(C(=O)O)N2C(=O)[C@@H](NC(=O)Cc3csc(N)n3)[C@H]2SC1 the Potency was “inactive”. In the case of C1C2OC2C2C1C1CC2C2OC12 (stereo not given), the Potency is reported as “inactive”. For O=c1[nH]c2ccccc2c(=O)n1CCCl, the Potency was “inactive”. With CC(=O)CCc1ccc(O)cc1 the Potency was “inactive”. With N#CCc1ccccc1[N+](=O)[O-] the Potency was “inactive”. For CC(C)=CCC/C(C)=C/C(=O)O, the Potency was “inactive”. In the case of C=C(C)C(=O)OCCC(C)OC(=O)C(=C)C (stereo not given), the Potency is reported as “inactive”. In the case of CCCCC=O, the Potency is reported as “inactive”. In the case of CC(C)(C)CC(C)(C)N, the Potency is reported as “inactive”.
